From PubChem
Hits are enriched below; roughly 4.6% of the tested compounds scored in any of these assays.
CF NFkB block – cystic fibrosis NF-kB activation inhibition; KKLEB NF-kB-GFP reporter, PAF-induced, GFP fluorescence overnight; inhibition, % at 5 µM; 0.86% of 360,000 active;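 active = at least 50% inhibition at 5 µM, scaled per plate between neutral and stimulator controls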;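 also: PAF is a Pseudomonas aeruginosa culture filtrate used as stimulus; plate controls were PAF-stimulated DMSO wells for no effect and unstimulated DMSO wells for full effect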
KKLEB tox – counter-screen for CF NF-kB inhibitors: cytotoxicity; activity change (cytotoxicity), % at 5 µM; 0.36% of 360,000 active; AID 602141; KKLEB CF airway cells viability, ATPlite luminescence, overnight; stronger effect = lower value; cells stimulated with P. aeruginosa culture filtrate;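 active = corrected activity change at or below -50% at 5 µM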
ABHD5-PLIN5 inh – ABHD5-PLIN5 protein interaction inhibition; Q00G26+Q8WTS1; Split G. princeps luciferase complementation, luminescence, 4 h; inhibition, % at 4 µM; 0.78% of 360,000 active;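 active = inhibition above the mean inhibition across every tested compound plus 3 SD, cut at about 22% in these data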;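 also: 0% = DMSO only wells and the 100% control is not disclosed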
Peg3 prom inh-1 – reduces Peg3 promoter-driven luciferase expression in HeLa. HeLa PEG-Prom luciferase reporter, luminescence, overnight. inhibition, % at 20 µM. 1.7% of 360,000 active. AID 588405;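 active = inhibition of at least 50% at 20 µM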
Mdm2 MdmX PPI – disrupts the human Mdm2-MdmX interaction | O15151+Q00987 | SaOS-2 split-luciferase Mdm2/MdmX complementation, luminescence | inhibition, % at 8 µM | 3% of 330,000 active | AID 485346;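 active = inhibition of at least 50% at 8 µM in the primary screen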
Target sequence (O15151 whole entry, looked up): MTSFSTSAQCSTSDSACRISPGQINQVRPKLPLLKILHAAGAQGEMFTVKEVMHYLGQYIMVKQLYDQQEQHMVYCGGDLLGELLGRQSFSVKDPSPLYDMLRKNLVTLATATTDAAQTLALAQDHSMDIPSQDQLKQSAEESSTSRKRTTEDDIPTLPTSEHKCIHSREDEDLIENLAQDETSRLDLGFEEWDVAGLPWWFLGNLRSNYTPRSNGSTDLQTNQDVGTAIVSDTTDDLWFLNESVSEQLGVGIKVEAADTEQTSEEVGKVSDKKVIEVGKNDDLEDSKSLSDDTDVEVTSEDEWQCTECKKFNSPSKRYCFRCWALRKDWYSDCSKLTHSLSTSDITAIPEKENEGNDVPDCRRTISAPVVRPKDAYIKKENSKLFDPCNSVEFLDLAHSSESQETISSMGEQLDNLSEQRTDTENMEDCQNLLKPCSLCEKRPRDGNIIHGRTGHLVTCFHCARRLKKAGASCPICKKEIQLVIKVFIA
Target sequence (Q00987 whole entry, looked up): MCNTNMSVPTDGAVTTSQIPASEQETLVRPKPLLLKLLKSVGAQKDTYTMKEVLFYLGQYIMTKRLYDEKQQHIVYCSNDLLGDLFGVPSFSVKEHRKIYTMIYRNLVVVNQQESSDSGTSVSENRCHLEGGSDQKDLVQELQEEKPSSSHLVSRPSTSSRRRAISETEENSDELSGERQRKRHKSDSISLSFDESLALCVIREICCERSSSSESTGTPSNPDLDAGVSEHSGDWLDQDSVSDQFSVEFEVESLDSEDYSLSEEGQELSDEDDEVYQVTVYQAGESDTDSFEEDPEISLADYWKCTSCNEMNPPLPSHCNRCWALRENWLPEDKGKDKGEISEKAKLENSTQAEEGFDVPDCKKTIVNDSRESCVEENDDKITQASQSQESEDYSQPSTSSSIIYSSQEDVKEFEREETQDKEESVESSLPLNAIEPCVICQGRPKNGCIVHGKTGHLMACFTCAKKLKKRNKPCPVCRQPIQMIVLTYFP
HIF-2a inh – blocks HIF-2a reporter activity; 786-0 RCC cells HIF-2a reporter, luciferase luminescence, overnight; 0.72% of 360,000 active; inhibition, % at 18.8 µM; AID 624352;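 active = inhibition of the luminescence signal of 40% or more relative to plate controls, in a single-dose primary screen at 18.75 µM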
Peg3 prom inh-2 – Peg3 promoter inhibition confirmation; HeLa PEG-Prom luciferase reporter, luminescence, overnight; shares compounds with Peg3 prom inh-1; 84% of 1,300 active; inhibition, % at 20 µM;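 active = at 20 µM dose, 40% or more inhibition averaged across four replicates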
Active calls of the source: *.

For CN(C)c1ccc(C=C2C=C(c3ccccc3)OC2=O)cc1 the results were CF NFkB block -10.3, KKLEB tox -6.3, ABHD5-PLIN5 inh 0.0, Peg3 prom inh-1 -51.3 and HIF-2a inh -87.2.
O=C(O)CSc1ncnc2sc3c(c12)CCCC3 was read as CF NFkB block 35.9, KKLEB tox -2.4, ABHD5-PLIN5 inh -2.0, Peg3 prom inh-1 -3.5, Mdm2 MdmX PPI 7.1 and HIF-2a inh 3.3.
For COc1cc([N+](=O)[O-])ccc1NC(=O)Nn1cnnc1 the results were CF NFkB block -31.4, KKLEB tox 20.3, ABHD5-PLIN5 inh 0.2, Peg3 prom inh-1 11.8, Mdm2 MdmX PPI 16.3 and HIF-2a inh 9.5.
For CCN(CC)CCC(c1ccc(N(C)C)cc1)c1c(OC)cc(OC)c2c(-c3ccccc3)cc(=O)oc12 (stereo not drawn) the results were CF NFkB block -1.8, KKLEB tox -13.4, ABHD5-PLIN5 inh 7.6, Peg3 prom inh-1 83.5*, Mdm2 MdmX PPI 46.0, HIF-2a inh 4.7 and Peg3 prom inh-2 30.4.
Screening CC(=O)CCc1ccc(Oc2nc(-c3cccnc3)nc3ccccc23)cc1 returned CF NFkB block 35.0, KKLEB tox -18.1, ABHD5-PLIN5 inh 8.8, Peg3 prom inh-1 66.0*, Mdm2 MdmX PPI 32.1, HIF-2a inh 8.9 and Peg3 prom inh-2 39.6.
`CC(C)(C)c1ccc(OCCCNCc2ccccc2)cc1` gave CF NFkB block 8.0, KKLEB tox -9.8, ABHD5-PLIN5 inh 2.9, Peg3 prom inh-1 111.9*, Mdm2 MdmX PPI 29.3, HIF-2a inh 12.7 and Peg3 prom inh-2 60.9*.
COc1ccc(CN2C(=O)CN(S(C)(=O)=O)CC2(C)C(=O)Nc2c(C)cccc2C)cc1 (stereo not drawn) was read as ABHD5-PLIN5 inh 2.8 and HIF-2a inh 0.7.
For CCOC(=O)/C(=C\c1ccccc1)C(=O)CCN1CCOCC1 the results were CF NFkB block 5.9, KKLEB tox -14.8, ABHD5-PLIN5 inh 3.9, Peg3 prom inh-1 96.7*, HIF-2a inh 9.6 and Peg3 prom inh-2 85.7*.
Screening CCOC(=O)N1CCN(C2=C(NS(=O)(=O)c3ccccc3)C(=O)c3ccccc3C2=O)CC1 returned CF NFkB block 10.9, KKLEB tox -4.9, ABHD5-PLIN5 inh -38.3, Peg3 prom inh-1 -5.0, Mdm2 MdmX PPI -10.8 and HIF-2a inh -1.1.
`COc1ccccc1CCNC(=O)c1cc(-c2ccncc2)nc2ccc(Br)cc12` gave CF NFkB block 20.6, KKLEB tox -9.0, ABHD5-PLIN5 inh 6.2, Peg3 prom inh-1 59.8*, HIF-2a inh 23.6 and Peg3 prom inh-2 36.4.
S=C1c2ccccc2CN1c1ccccc1 was read as CF NFkB block -9.7, KKLEB tox 12.5, ABHD5-PLIN5 inh -0.5, Peg3 prom inh-1 -125.1, Mdm2 MdmX PPI -3.3 and HIF-2a inh -146.2.
CC(=O)Nc1cncc(-c2ccccc2F)n1 was read as CF NFkB block -16.8, KKLEB tox 13.2, ABHD5-PLIN5 inh 9.9, Peg3 prom inh-1 -2.8 and HIF-2a inh -14.1.
OCCNCc1cc(Br)ccc1OCc1ccc(Cl)cc1Cl was read as CF NFkB block -9.4, KKLEB tox -6.0, ABHD5-PLIN5 inh 16.6, Peg3 prom inh-1 64.9*, HIF-2a inh 7.6 and Peg3 prom inh-2 62.0*.
For O=C(CN(C(=O)CCC(=O)Nc1ccccn1)c1ccc2c(c1)OCO2)NCc1ccc(F)cc1 the results were CF NFkB block -15.5, KKLEB tox -4.5, ABHD5-PLIN5 inh -1.0, Peg3 prom inh-1 6.5, Mdm2 MdmX PPI 23.5 and HIF-2a inh -1.2.
`O=C(N/N=C/c1ccccc1O)c1ccc2c(c1)OCO2` gave CF NFkB block -11.0, KKLEB tox -1.6, ABHD5-PLIN5 inh 1.9, Peg3 prom inh-1 -118.0, Mdm2 MdmX PPI 13.3 and HIF-2a inh -255.7.
Screening Cc1ccc(Cn2c(=N)n(CC(=O)c3ccccc3)c3ccccc32)cc1 returned CF NFkB block 12.0, KKLEB tox -14.7, ABHD5-PLIN5 inh 6.1, Peg3 prom inh-1 92.4*, Mdm2 MdmX PPI 33.0, HIF-2a inh 9.7 and Peg3 prom inh-2 86.1*.
`Cc1ccc(S(=O)(=O)N(C)C)cc1NC(=O)c1cncc(Br)c1` gave CF NFkB block 8.5, KKLEB tox -12.5, ABHD5-PLIN5 inh 7.2, Peg3 prom inh-1 54.7*, Mdm2 MdmX PPI 25.1, HIF-2a inh 25.9 and Peg3 prom inh-2 69.2*.
Cc1nn(-c2ccc(Cl)cc2)c(Cl)c1/C=C(\C#N)C(N)=O was read as CF NFkB block -7.8, KKLEB tox -19.8, ABHD5-PLIN5 inh 5.4, Peg3 prom inh-1 15.5, Mdm2 MdmX PPI 20.6 and HIF-2a inh 1.1.
COC(=O)C[C@@H]1CC[C@H](NS(=O)(=O)c2ccccc2F)[C@@H](CO)O1 was read as ABHD5-PLIN5 inh 4.7 and HIF-2a inh 7.1.
COc1cccc(C(c2nnnn2CCc2ccccc2)N2CCN(c3ccccc3)CC2)c1OC (stereo not drawn) was read as CF NFkB block 26.2, KKLEB tox 2.8, ABHD5-PLIN5 inh -3.1, Peg3 prom inh-1 51.2*, Mdm2 MdmX PPI 17.2, HIF-2a inh 8.0 and Peg3 prom inh-2 33.7.
Screening Cc1c(C(=O)N2CCOCC2)c(S(=O)(=O)Nc2cccc(C#N)c2)c(C)n1C returned CF NFkB block 5.5, KKLEB tox -14.9, ABHD5-PLIN5 inh 0.0, Peg3 prom inh-1 8.3, Mdm2 MdmX PPI 18.7 and HIF-2a inh 19.2.
Screening CC(=O)Nc1ccc(S(=O)(=O)N(Cc2cccnc2)Cc2cc3ccccc3[nH]c2=O)cc1 returned CF NFkB block 81.3*, KKLEB tox -24.2, ABHD5-PLIN5 inh 7.2, Peg3 prom inh-1 55.7*, Mdm2 MdmX PPI 39.4, HIF-2a inh -13.1 and Peg3 prom inh-2 45.7*.
Cc1ccc(-c2nc(-c3ccccn3)no2)cc1Cl was read as CF NFkB block -6.0, KKLEB tox -67.0*, ABHD5-PLIN5 inh 3.7, Peg3 prom inh-1 92.9*, Mdm2 MdmX PPI 44.0, HIF-2a inh 76.6* and Peg3 prom inh-2 71.9*.
Screening COc1cc(N=Nc2c(O)c3ccccc3[nH]c2=O)c(OC)cc1N=Nc1ccccc1 returned CF NFkB block 47.2, KKLEB tox 11.4, ABHD5-PLIN5 inh 4.3, Peg3 prom inh-1 59.0*, Mdm2 MdmX PPI 31.9, HIF-2a inh 6.7 and Peg3 prom inh-2 82.9*.
`CC1=CC(C)C(=O)N(CCN2CCOCC2)C(C)=C1` (stereo not drawn) gave CF NFkB block 24.3, KKLEB tox 8.3, ABHD5-PLIN5 inh 3.4, Peg3 prom inh-1 -0.4 and HIF-2a inh 10.9.
`Cc1cc(C)c(C)c(S(=O)(=O)N2CCN(C(=O)c3cc(=O)[nH]c4ccccc34)CC2)c1C` gave CF NFkB block 36.7, KKLEB tox -16.9, ABHD5-PLIN5 inh 6.7, Peg3 prom inh-1 58.9*, Mdm2 MdmX PPI 37.7, HIF-2a inh 18.7 and Peg3 prom inh-2 58.4*.
`COC(=O)c1ccc(COc2ccccc2/C=C(\C#N)C(=O)Nc2ccc(C)cc2C)cc1` gave CF NFkB block 26.9, KKLEB tox -25.7, ABHD5-PLIN5 inh 1.1, Peg3 prom inh-1 -23.4, Mdm2 MdmX PPI 2.2 and HIF-2a inh 3.0.
